# Source: PubChem (National Center for Advancing Translational Sciences (NCATS))
# A549 tox = Nrf2 qHTS screen for inhibitors: counterscreen for cytotoxicity; 390,000 compounds, 0.16% hits; A549 ARE-Fluc cells, CellTiter-Fluor viability, 18-24 h; Potency, µM (top dose mostly 46 µM), hits mostly inhibitors
#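 A549 ARE-Fluc cells in 5% FBS OPTI-MEM, 5000 cells/well, rested 2 h then exposed to compounds in concentration-response for 18-24 h at 37 °C. Viability by CellTiter-Fluor fluorescence (Ex 405/Em 525) after 30 min; luciferase luminescence (BugLite, 15 min, RT) read afterwards.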
# TrxR1 substrate = qHTS Assay for Substrates of Mammalian Selenoprotein Thioredoxin Reductase 1 (TrxR1): qHTS. Potency, µM (series often up to 114 µM). purified TrxR1 substrate turnover, NADPH consumption readout. 390,000 compounds, 0.01% hits. AID 588456, 2011; note: nearly all actives have a fitted effect of over 50% in size
# Target sequence (O89049 whole entry, looked up): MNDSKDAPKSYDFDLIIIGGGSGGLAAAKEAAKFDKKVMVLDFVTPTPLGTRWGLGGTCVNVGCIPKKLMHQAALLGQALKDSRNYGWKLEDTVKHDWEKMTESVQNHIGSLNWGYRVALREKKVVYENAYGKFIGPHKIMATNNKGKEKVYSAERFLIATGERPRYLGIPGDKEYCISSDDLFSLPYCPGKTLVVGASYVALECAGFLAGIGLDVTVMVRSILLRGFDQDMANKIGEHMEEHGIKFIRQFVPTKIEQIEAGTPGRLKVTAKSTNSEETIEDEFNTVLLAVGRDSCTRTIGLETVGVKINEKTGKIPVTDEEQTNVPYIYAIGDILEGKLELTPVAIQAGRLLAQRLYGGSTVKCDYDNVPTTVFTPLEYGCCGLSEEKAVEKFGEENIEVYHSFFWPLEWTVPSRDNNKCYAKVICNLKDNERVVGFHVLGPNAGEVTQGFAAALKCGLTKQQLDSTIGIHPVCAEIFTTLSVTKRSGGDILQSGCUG
#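 Rat TrxR1, dispensed at 90 nM, was prereduced with 400 uM NADPH (final) for 5 min at ~22 deg C, then incubated with compound 15 min before 400 uM selenite. A first-read NADPH fluorescence drop versus no-compound background flagged substrates.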
# GALK inhibitor = qHTS Assay for Inhibitors of Human Galactokinase (GALK). 270,000 compounds, 0.007% hits. Potency, µM (highest dose often 57.5 µM), usual class: inhibitors. P51570. Purified GALK, Kinase-Glo residual ATP luminescence
#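 ATP-depletion format; final 35 uM ATP, 100 uM D-galactose, 5 nM enzyme; pH 8.0 HEPES/Mg2+ buffer; 60 min RT; luminescence read 10 min after detection reagent.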
# Nrf2 ARE act = qHTS of Nrf2 Activators. AREc32 ARE-luciferase reporter (MCF7-derived line), luminescence, 24 h. Potency, µM (top dose mostly 46.1 µM), actives largely listed as activators. 410,000 compounds, 0.31% hits. AID 624171, 2012; note: nearly all actives have a fitted effect of over 65% in size
#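 AREc32 cells carrying an ARE-driven firefly luciferase, 1000 cells/well in OPTI-MEM with 5% FBS, dosed after overnight attachment and incubated 24 hr at 37 deg C. Steady-Glo luminescence read after 30 min at RT.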
# Nrf2 block = Nrf2 qHTS screen for inhibitors; Potency, µM (series often up to 46 µM), actives largely listed as inhibitors; AID 504444, 2011; A549 ARE-Fluc reporter, luciferase luminescence, 18-24 h; 360,000 compounds, 2.1% hits; note: nearly all actives have a fitted effect of over 60% in size
#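 A549 ARE_Fluc cells (5000/well, 5% FBS OPTI-MEM) pre-incubated 2 h, then treated with compounds 18-24 h at 37C/5% CO2 in concentration-response. CellTiter-Fluor viability read first; BugLite luciferase luminescence after 15 min at room temperature gives Nrf2 activity.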
# TrxR1 inh = qHTS Assay for Inhibitors of Mammalian Selenoprotein Thioredoxin Reductase 1 (TrxR1): qHTS; Thioredoxin reductase 1, cytoplasmic (Rattus norvegicus), O89049; recombinant rTrxR1, NADPH fluorescence consumption, selenite substrate; Potency, µM (series often up to 114 µM), hits mostly inhibitors; 390,000 compounds, 1% hits; AID 588453, 2011; note: nearly all actives have a fitted effect of over 65% in size
#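 Rat TrxR1 (90 nM in the dispensed reagent) was pre-reduced with 400 uM NADPH for 5 min at room temperature, then incubated with compound for 15 min. After 400 uM selenite was added, NADPH fluorescence (Ex 340/Em 450 nm) was followed for 8 min.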
# Hits are given with their value; – = inactive; ? = inconclusive; · = no result shown; [ ] = another dose, or the depositor's remark. Only some compounds are listed: those with a hit (about 3% of all), similar ones and a draw of the others. Calls come from the whole dose curve; as a rule, active = well fitted curve in the direction sought with a large enough effect; inconclusive = small, poorly fitted or top-dose-only effect, or another doubt; inactive = no such curve, though single readings can be large; an effect the other way counts as inactive or inconclusive.
SMILES,A549 tox,TrxR1 substrate,GALK inhibitor,Nrf2 ARE act,Nrf2 block,TrxR1 inh
CCN(CC)C(=O)COC(=O)c1cc(-c2ccc(OC)cc2)nc2ccccc12,–,–,–,–,23.1µM,–
Cc1cc(/C=C(\C#N)C(=O)Nc2ccccc2)c(C)n1-c1ccc(F)cc1,–,–,·,–,–,–[11.4 µM]
CC(=O)CS(=O)(=O)c1ccc(Oc2ccc(S(=O)(=O)CC(C)=O)cc2)cc1,–,–,–,–,·,–
Cc1ccc(Cl)cc1-n1c(=O)c2sc3ccccc3c2n(CC(=O)NC2CCCC2)c1=O,–,–,·,–,–,–
CCOC(=O)CNC(=S)N(Cc1cccs1)C1CCCCC1,–,–,–,–,–,–
CCNC(=O)C/C(C)=N/NC(=O)C1CCCCC1,–,–,–,–,–,–
Oc1ccc(C[C@H]2CNC(=S)N2CC2CCCN2C[C@H](Cc2ccc(O)cc2)N2C[C@H](Cc3ccccc3)N(CCc3ccccc3)C2=S)cc1 (some centres undefined),–,–,·,–,21µM,–
COc1ccc(N2C(=O)CC(Cc3ccccc3)C2=O)cc1 (centres undefined),–,–,–,–,–,–
C/C=C1\COC(C(=O)NCCN2CCOCC2)(C(F)(F)F)C=C1C=C(C)C (centres undefined),–,–,·,·,?,10µM
NC(=S)n1[nH]c(-c2ccc([N+](=O)[O-])cc2)c(N=Nc2cccc([N+](=O)[O-])c2)c1=O,?,–,–,–[9.22 µM],16µM,–
COc1ccc2c(c1)CC/C(=C\c1ccc(C)o1)C2=O,–,–,–,?,–,?
Cc1nn(C)c(C)c1NC(=O)COc1ccc(F)cc1Br,–,–[2.29 µM],·,–,23µM,–[2.29 µM]
Cc1cc(-c2ccc(S(=O)(=O)Nc3ccccc3C)cc2)on1,–,–,·,–,?,–
O=C(Nc1ccc(O)c2c(=O)cc(-c3ccccc3Cl)oc12)c1cc(Cl)cc(Cl)c1,–,–,·,·,–,–
Fc1ccccc1N1CCN(c2ncnc3c2nc2n3CCCC2)CC1,–,–,·,–,20.6µM,–
CCn1cc2nc(SCC(=O)Nc3ccc(OC)c(OC)c3)n(Cc3ccc(Cl)cc3)c(=O)c2n1,–,–,·,–,?,–
O=C1CC(N(O)C2CC(=O)N(Cc3ccccc3)C2=O)C(=O)N1Cc1ccccc1 (centres undefined),–,–,–,–,–,?
Cc1ccc(S(=O)(=O)C(C#N)c2nc3ccccc3nc2N2CC(C)OC(C)C2)cc1C (centres undefined),·,–,–,–,?,–
O=C(NCCc1ccccc1)C(=O)NCC(c1cccnc1)N1CCN(c2ccccc2)CC1 (centres undefined),–,–[11.4 µM],·,–,–,–
COc1ccc(S(=O)(=O)Nc2ccc3ccccc3c2)cc1C,–,–,–,–,21µM,–
Cc1ccc(-n2nnnc2CNC(=O)c2ccccc2S(C)(=O)=O)cc1C,–,–,·,–,·,–
N#C/C(=C\c1cn(-c2ccccc2)nc1-c1cccnc1)c1nnc2n1CCCCC2,?,–,–,–,21µM,–
O=C(Nc1cccc(C(F)(F)F)c1)C1CCN(S(=O)(=O)c2cccc3nsnc23)CC1,–,–,·,–,20.6µM,–
COc1cccc(CN(C)C(=O)c2cccc(S(=O)(=O)N3CCN(c4ccccc4)CC3)c2)c1,·,·,·,–,·,·
COc1ccc(C2c3c(ncn(Cc4ccco4)c3=N)Oc3ccc4ccccc4c32)cc1 (centres undefined),–,–,–,–,–,–[0.0914 µM]
SMILES,A549 tox,TrxR1 substrate,GALK inhibitor,Nrf2 ARE act,Nrf2 block,TrxR1 inh
Cc1[nH]c2ccccc2c1SCc1nnc(SCc2ccccc2)n1C,–,–,·,–,25.9µM,–
CS(=O)(=O)Nc1ccc(C2=NN(C(=O)c3cccc(F)c3)C(c3cccs3)C2)cc1 (centres undefined),?,–,–,–,18.4µM,–
COc1ccc(C(C)=O)cc1COc1ccccc1[N+](=O)[O-],–,–,–,?,–,35.5µM
Cc1cc(C)n2nc(-c3ccccc3)cc2n1,–,–,–,8.9µM,?,–
Cc1cc(C(=O)CSc2nc3ccc(Cl)cc3[nH]2)c(C)n1CC1CCCO1 (centres undefined),–,–,–,–,13µM,–
COC(=O)/C(=C/c1c[nH]c2ccccc12)[N+](=O)[O-],–,–,–,–,–,13µM
CCN(CC)CCCNC(=O)c1c(C)oc2ncnc(N3CCOCC3)c12,–,–,·,–,?,–
Cc1cccc2cc3c(N)c(C(=O)Nc4ccc(N5CCOCC5)cc4)sc3nc12,–,–,–,–,23µM,–
CCNC(=O)COC(=O)c1cc(-c2ccc(OC)cc2)nc2ccccc12,–[1.84 µM],–,–,–,–,–
N#CC1(NC(=O)Cn2ncc(Cl)c(Cl)c2=O)CCCCC1,–,–,·,?,–,5µM
Clc1ccc(CNc2ncnc3[nH]ncc23)c(Cl)c1,–,–,·,–,23.1µM,–
CCOc1ccc(-c2nnc(SCC(=O)Nc3cccc(C#N)c3)o2)cc1,–,–,·,–,?,35.5µM
Cc1ccc(Cn2c(SCc3ccc(C(=O)NC4CCCCC4)cc3)nc3ccncc32)cc1,–,–,·,–,21µM,–
Cc1c(C(=O)OCc2nc3scc(-c4ccccc4)c3c(=O)[nH]2)cccc1[N+](=O)[O-],–,–,–,–,20.6µM,–
COc1ccc(CC(=O)NCc2ccc3c(c2)CCN3C(=O)c2ccc(C)cc2)cc1OC,–,–,·,–,·,–
COc1ccc(CCNS(=O)(=O)c2ccc(N3CCCC3=O)cc2)cc1,–,–,·,–,25.9µM,–
COc1ccc(NC(=O)COc2ccccc2C(=O)Nc2ccccc2)cc1,·,–,·,·,·,–
CCOc1cc(/C=C/c2ccc3cccc([N+](=O)[O-])c3n2)ccc1O,?,–,–,?,23µM,?
O=C(Nc1nc(-c2cccs2)cs1)c1ccco1,–,–,–,12.6µM,?,–
O=C1/C(=C/c2ccncc2)SC(=S)N1Nc1ccccc1,–,–,–,?,–,4.5µM
CCOc1cc(/C=C2\SC(=O)N(CC(=O)Nc3ccccc3F)C2=O)cc([N+](=O)[O-])c1O,?,–,–,–,18.4µM,–
CCc1cccc(NC(=O)C2CCN(S(=O)(=O)c3cccs3)CC2)c1,–,–,–,–,–,–
C=C(c1ccccc1C)[n+]1ccccc1,–,–,–,–,18µM,–
